Laboratory results reported in article PMC4336329 (PLoS ONE, 2015).
Among all 310,000 compounds or so, about 14,000 (4.5%) showed an effect of 50% or more. Effects have a minus sign here. The full list was thinned out, with strong results kept by preference.

biological target: human ether-à-go-go-related gene (hERG) potassium channel (human, UniProt Q12809); assay: primary screen, population patch clamp on CHO cells stably expressing hERG; higher = less effect of the substance
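Note: peak tail current of the secondary pulse compared with the same well before compound.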

human ether-à-go-go-related gene (hERG) potassium channel, sequence (Q12809 whole entry, looked up): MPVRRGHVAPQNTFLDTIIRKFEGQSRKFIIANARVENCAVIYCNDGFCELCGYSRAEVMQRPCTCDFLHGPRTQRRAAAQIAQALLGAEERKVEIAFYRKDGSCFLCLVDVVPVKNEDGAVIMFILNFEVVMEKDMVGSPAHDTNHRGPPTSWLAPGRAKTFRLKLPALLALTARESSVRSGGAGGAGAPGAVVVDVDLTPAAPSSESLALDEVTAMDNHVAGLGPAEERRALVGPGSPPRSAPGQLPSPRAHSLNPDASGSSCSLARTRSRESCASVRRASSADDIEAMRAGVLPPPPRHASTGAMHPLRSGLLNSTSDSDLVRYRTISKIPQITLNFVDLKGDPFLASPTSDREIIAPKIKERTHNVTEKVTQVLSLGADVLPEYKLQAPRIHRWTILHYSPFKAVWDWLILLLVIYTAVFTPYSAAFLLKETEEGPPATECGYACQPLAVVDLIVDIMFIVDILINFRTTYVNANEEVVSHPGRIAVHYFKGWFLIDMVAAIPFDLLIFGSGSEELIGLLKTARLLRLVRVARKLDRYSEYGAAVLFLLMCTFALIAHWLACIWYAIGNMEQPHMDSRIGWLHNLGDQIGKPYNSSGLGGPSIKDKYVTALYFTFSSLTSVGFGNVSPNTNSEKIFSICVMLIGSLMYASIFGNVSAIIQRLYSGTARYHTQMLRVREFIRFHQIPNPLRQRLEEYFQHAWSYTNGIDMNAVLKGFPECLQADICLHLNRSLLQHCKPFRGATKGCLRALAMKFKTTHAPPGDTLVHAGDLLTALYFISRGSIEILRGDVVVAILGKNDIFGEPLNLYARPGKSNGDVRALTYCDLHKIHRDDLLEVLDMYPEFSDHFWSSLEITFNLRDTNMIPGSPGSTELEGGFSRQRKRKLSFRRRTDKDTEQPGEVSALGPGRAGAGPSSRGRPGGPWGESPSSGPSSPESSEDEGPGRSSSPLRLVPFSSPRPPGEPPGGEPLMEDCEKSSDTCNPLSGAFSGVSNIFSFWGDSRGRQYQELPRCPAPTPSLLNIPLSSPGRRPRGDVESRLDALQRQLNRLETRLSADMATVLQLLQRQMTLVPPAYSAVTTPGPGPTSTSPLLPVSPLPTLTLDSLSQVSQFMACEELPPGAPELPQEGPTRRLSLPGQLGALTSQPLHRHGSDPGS

SMILES | hERG current change (%, negative = inhibition) at 10uM
Cc1c(C(=O)OCC(=O)NCc2ccco2)oc2ccccc12 | 2.46%
Cc1c(NC(=O)CSc2ncnc3ccccc23)c(=O)n(-c2ccccc2)n1C | -38.8%
O=C(c1ccc(CS(=O)Cc2ccc(Cl)cc2)o1)N1CCN(c2ccc(F)cc2)CC1 (stereo not drawn) | -62.1%
Cc1ccc(S(=O)(=O)N2CCN(C(=O)c3ccc([N+](=O)[O-])cc3)C2)cc1 | -60%
COc1cccc(CN2CCN(Cc3c(C)nn(C(C)C)c3C)CC2CCO)c1 (stereo not drawn) | -2.68%
Cc1nnc2ccc(-c3cccc(NC(=O)c4ccco4)c3)nn12 | -5.08%
CC(C)(C)NS(=O)(=O)c1ccc(NC(=O)Cc2ccccc2[N+](=O)[O-])cc1 | 1.66%
CCOc1ccc(NC(=S)NCCCN2CCN(c3ccc(OC)cc3)CC2)cc1 | -70.7%
COc1ccc(C)c2sc(N(CCN(C)C)C(=O)c3cccc(N4C(=O)CCC4=O)c3)nc12.Cl | -57.9%
CCNS(=O)(=O)c1ccc(CCC(=O)NCc2ccncc2)cc1 | 2.58%
Cl.Cn1c(=N)n(CC(O)c2cccc3ccccc23)c2ccccc21 (stereo not drawn) | -67%
CCn1nc(NC(=O)c2ccco2)c2cc3ccccc3nc21 | -0.887%
CCC(C)NC(=O)[C@H]1N2C(=O)c3ccccc3C2SC1(C)C (stereo partly drawn) | 12.8%
COCCN1C(=O)CS/C1=C(/C#N)C(=O)NCc1ccco1 | -7.92%
Cc1ccc(C2=NN(S(C)(=O)=O)C(c3ccc4c(c3)OCO4)C2)cc1 (stereo not drawn) | -2%
CCOc1ccc(C(=O)NC(C(=O)NCC(c2cccs2)N(C)C)C(C)C)cc1 (stereo not drawn) | -19.8%
Cc1nn(CC(=O)NCCN2CCCCC2C)c(=O)c2cc(-c3ccccc3)nn12 (stereo not drawn) | -48.4%
Cc1c(C)n(C)c2ccc([N+](=O)[O-])cc12 | -4.04%
O=C(NCc1ccco1)C1CC(=O)N(c2ccc(Cl)cc2)C1 (stereo not drawn) | -6.16%
COC(=O)c1sccc1NC(=O)c1csc2c1CCCC2 | -10.9%
S=C1NCN(CCc2ccccc2)CN1Cc1ccccc1 | 14.8%
Cc1ccc(C(=O)c2ccccc2C(=O)OCC(=O)NCCc2ccc(Cl)cc2Cl)cc1 | -9.96%
COCCCNCCOCCOc1ccc(Cl)cc1Br.O=C(O)C(=O)O | -51.9%
Cc1ccc(C2CC(c3ccccc3)n3ncnc3N2)cc1 (stereo not drawn) | -1.18%

SMILES | hERG current change (%, negative = inhibition) at 10uM
c1ccc(-c2nn[nH]n2)nc1 | 9.49%
Nc1nc(-c2ccc(Cl)cc2)cn1N | -2.98%
COc1cccc(/C=N/NC(=S)NCCc2ccccc2)c1 | 10.5%
Cc1cc(C)n2nc(C(=O)OCC(=O)N3CC(C)CC(C)C3)nc2n1 (stereo not drawn) | 15.4%
O=[N+]([O-])c1ccccc1/C=N/NC1=NS(=O)(=O)c2ccccc21 | -1.94%
CCN(CC)CCNC(=O)c1sc2ncn(CC(=O)Nc3ccc(C)c(Cl)c3)c(=O)c2c1C | -51.8%
Cc1ccc([N+](=O)[O-])cc1N(CC(=O)N1CCCCC1)S(C)(=O)=O | 12.2%
Cc1ccc(C(C(=O)NC2CCCCC2)N(Cc2cccnc2)C(=O)C2COc3ccccc3O2)o1 (stereo not drawn) | -59.7%
COc1cc(/C=N/Nc2ccc(Cl)c(C(=O)O)c2)ccc1OCC(=O)N1C(C)CCCC1C (stereo not drawn) | 16.5%
O=C(NCCNCc1ccc(F)cc1)c1ccco1.O=C(O)C(=O)O | 9.99%
Cc1ccc(S(=O)(=O)NCC2CCC(C(=O)NCCCN3CCOCC3)CC2)cc1 (stereo not drawn) | 10.8%
CCOC(=O)Nc1ccc2c(c1)N(C(=O)CN1CCN(C)CC1)c1ccccc1S2.Cl | -64.4%
CCN1CCN(C2=C(NS(=O)(=O)c3ccc(NC(C)=O)cc3)C(=O)c3ccccc3C2=O)CC1 | 7.39%
Cc1nc2ncnn2c(C)c1CCC(=O)NC(C)CCc1ccco1 (stereo not drawn) | -8.57%
O=C(Cn1cc2c(n1)CCCC2)NC1CCN(Cc2ccccc2)CC1 | -8.32%
O=S(=O)(NCCc1cn2ccccc2n1)c1ccc(-c2ccccc2)cc1 | -62%
CCCn1nnnc1SCC(=O)Nc1cccc(NC(=O)c2ccco2)c1 | -34.8%
COc1ccc(NC(=O)C2Cc3ccccc3O/C2=N\O)cc1 (stereo not drawn) | 13.8%
COc1ccc(CNC(=O)CN(Cc2ccco2)C(=O)CNS(=O)(=O)c2ccccc2)cc1 | -38.7%
Cc1cc(SCC(=O)NN=C2CCN(C(C)C)CC2)c(C)cc1Br | -69.4%
CCCCCCSc1ncc(C#N)c(N)n1 | -4.45%
Cc1cc(Nc2ccccc2Cl)c2ccccc2n1 | -64.2%
O=C(O)C(=O)O.Oc1ccccc1CN1CCC(C(O)(c2ccccc2)c2ccccc2)CC1 | -68.5%
O=C(N/C(=C\c1ccccc1)C(=O)N1CCOCC1)c1ccccc1Cl | 0.479%

SMILES | hERG current change (%, negative = inhibition) at 10uM
Cn1c(=O)c2c(SCc3ccccn3)nc(CC(C)(C)C)nc2n(C)c1=O | -79.4%
C[C@@H](CN1C2=NC[C@H](C)N2C[C@H]1Cc1ccc(O)cc1)NC(=O)CCC1CCCCC1 | -11.9%
CS(=O)(=O)NCC(c1cccnc1)N1CCN(c2ccccc2F)CC1 (stereo not drawn) | -9.77%
CC(=O)Nc1ccccc1OCC(=O)NC1CCCCC1C (stereo not drawn) | 8.59%
O=C(NNc1nc2ccccc2s1)c1ccccc1F | -7.04%
O=[N+]([O-])CC(c1ccccc1)c1c[nH]c2ccccc12 (stereo not drawn) | 10.6%
CCC(C)NC(=O)Cn1cc2c(n1)CCC(C)C2 (stereo not drawn) | 13.8%
COc1ccc(C(=O)n2nc(-c3ccco3)nc2N)cc1 | -2.65%
O=C(NCc1ccc(F)cc1)N[C@@H](Cc1ccccc1)C(=O)O | 7.44%
O=C1CCc2cc(S(=O)(=O)N3CCCC3C(=O)NC3CCCCCCC3)ccc2N1 (stereo not drawn) | -50.3%
COc1ccccc1S(=O)(=O)Cc1ccc(C(=O)N2CCN(c3ccccn3)CC2)o1 | -17.8%
O=C(Nc1cccnc1)Nc1ccc(F)c(Cl)c1 | -36.8%
O=c1[nH]c(=O)n(-c2ccc(F)cc2)c(O)c1/C=C1\C=Nc2ccccc21 | 6.63%
CCN(CC)c1ccc(C(=O)N/N=C(\C)c2ccc(OC)c(OC)c2)cc1 | 3.53%
COc1cccc(NC(=S)N2CCC(NC(=O)c3ccco3)CC2)c1 | -11%
CC(=O)Nc1ccc(S(=O)(=O)NC2=NCN(C)CN2)cc1 | 2.76%
Clc1ccc2c(c1)C(C1=NCCN1)c1ccccc1CS2.O=C(O)/C=C\C(=O)O (stereo not drawn) | -8.02%
CCCn1c(=NC(=O)c2c(-c3c(F)cccc3Cl)noc2C)c(C(=O)OCC)cc2c(=O)n3ccccc3nc21 | 5.26%
c1ccc(-c2oc3ncnc(NCCCN4CCOCC4)c3c2-c2ccccc2)cc1 | -87.1%
Cn1nc(C(=O)N2CCN(c3ccc(Cl)cc3)CC2)c2c1-c1ccccc1S(=O)(=O)C2 | -51.2%
COc1ccc(CCN=C(N)NS(=O)(=O)c2ccc(C)cc2)cc1OC | 6.05%
Cc1nc(N2CCOCC2)c2c3c(sc2n1)CCC3 | 10.4%
CCCNC(=O)CCn1c(-c2ccc(C)cc2)cc(C(=O)OCC)c1C | -6.08%
CC(C)c1cc(NCCCN2CCOCC2)n2c(nc3ccccc32)c1C#N | -79.9%

SMILES | hERG current change (%, negative = inhibition) at 10uM
COc1cc(C(O)CN)ccc1O.Cl (stereo not drawn) | 3.21%
COc1ccc(Nc2nc(-c3sc(N)nc3C)cs2)cc1 | 8.32%
O=C(O)CCc1nn2c3ccccc3nc2n(Cc2ccccc2)c1=O | 36.2%
O=c1ccn(Cc2ccccc2Cl)cc1 | 8.8%
Cc1nonc1OCC(C)(COc1nonc1C)NC(=O)c1ccc(Cl)cc1 | -61.1%
Cc1ccc2nc(NC(=O)CSc3nc(=O)n(CCCN(C)C)c4c3CCC4)sc2c1 | -50.2%
CC1(C)CC2CC(C)(CN2C(=O)c2cc(-c3ccccc3O)on2)C1 (stereo not drawn) | 12.7%
O=[N+]([O-])c1ccc(-c2ccccc2)c([As](=O)(O)O)c1 | 11.9%
COc1cccc2cc(C(=O)N3CCN(C(=O)c4ccccc4)CC3)c(=O)oc12 | 7.71%
COc1ccccc1OCC(=O)N(Cc1nnc(-c2ccccc2Cl)o1)C1CC1 | -44.2%
Cc1cccc(CCNC(=O)CCNS(=O)(=O)c2cc(Br)cnc2N)c1 | -5.7%
CN1CCN(/N=C/c2c(O)n(CCC3=CCCCC3)c(=S)[nH]c2=O)CC1 | -64.9%
CC(NC(=S)Nc1ccc(Cl)cc1)C(c1ccccc1)N1CCOCC1 (stereo not drawn) | -13%
CCOc1ccc(C(=O)COC(=O)CC)cc1 | 4.46%
CC(C)NC(=O)C1CCN(C(=O)c2cc3sccc3n2Cc2ccc(F)cc2)CC1 | -3.2%
Fc1ccc2nc(C3CCCCN3Cc3nc(CC4CC4)no3)[nH]c2c1 (stereo not drawn) | 0.821%
N#CCSc1nc2ccccc2c(=O)n1CCCC(=O)NCC1CCCO1 (stereo not drawn) | -12.4%
CN1CCN(C(=O)C2=C[C@H](c3ccc(C(F)(F)F)cc3)C[C@H](OCc3ccc(CO)cc3)O2)CC1 | -40.4%
Cc1ccc(NS(=O)(=O)c2cc(C(=O)NCc3ccccn3)ccc2Cl)cc1C | -47%
CCOc1ccc(-n2ccnc(SCC(=O)Nc3ccc(OC)cc3OC)c2=O)cc1 | 9.58%
O=C(N/N=C/c1cc([N+](=O)[O-])ccc1O)C12CC3CC(CC(C3)C1)C2 | 8.39%
